# The campaign covered roughly 31,000 sequences. About 1,400 (4.5%) were called active. Only a selection was taken, and actives are over-represented in it overall. A number with no mark means an inactive call.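 How the source made its calls: active means median seed-adjusted z-score above 1 or below -1; inactive means the rest.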
# Assay: Novel Modifiers of Survival Motor Neuron (SMN) Protein: Gene Identification via Genome-wide siRNA Screen;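 further: luminescence tracks full-length SMN protein made from the SMN2 reporter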
# Conditions: HEK293T SMN2-luciferase reporter, siRNA knockdown, 72 h; actives lie on both sides
# Method in brief: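 Steps: spot 1 pmol siRNA, add Lipofectamine RNAiMax in serum-free DMEM, seed HEK293T SMN2–luciferase reporter cells; incubate 72 h at 37 °C; add ONE-Glo; normalize luminescence to control siRNA, log10, MAD. Candidates: |MAD| > 1.0.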
row,Sequence,median seed-adjusted z-score
1,GGGUCAUGUUUGGUUAGAATT against IMMP1L,-0.444
2,GCAGUGUACCCGUCAUUAUTT against SEMA4B,0.185
3,GCACCAUUACUAUAGAGGATT against PTH2R,-0.492
4,UGAAGAUGAUUGUCCUUAUTT against VAMP8,-0.184
5,CAUCUUCAGUCUGUACAAATT against KIR2DL5B,1.72 (active)
6,GCUUGUUCCUUCAAUUAAATT against ZNF41,0.342
7,GGUCACCACUUGCAAGCUATT against ANG,-0.481
8,AGAAUAAGUUCAAACAGGATT against RAB4B,-0.207
9,CCUAUACUGUGGGCUAUAATT against STARD4,0.173
10,CUGUAGAACUAGUCCUUAUTT against PRKRIR,0
11,GAAAUUGAUAAGCAAAGUATT against TRO,2.04 (active)
12,GCACCUUCGUCUACAAGGATT against PDE6A,1.25 (active)
13,GGAUGUUCCAAAUCACGGATT against MBTD1,0.0649
14,GCAUCACACUCACCAACUATT against GPR124,0.00658
15,GAGUCACAAUUGAUCCGGATT against TOP2A,-0.187
16,GCUUCUAAAUGUGAGACGATT against GCNT4,-0.0629
17,GGUCUUUAUUCGGAAGCGATT against ZNF525,0.134
18,GGAUCUUCCUUAUUACUCUTT against UBE4A,-0.285
19,CGUCAAAUUUUUGCACAAATT against GPR176,0.0782
20,GCUUUUCCCGGUCAGAUCATT against KLF12,-0.0892
21,CGACCUAAUCAUUCACAGUTT against CYP26C1,-0.276
22,UAAAGUUCUUUUAUCCAUUTT against UBE2D3,1.62 (active)

row,Sequence,median seed-adjusted z-score
1,GCUCAUAAAUGAGAAGCUATT against PCDHB16,-0.523
2,CCGCGAUCAUAGACCUAGATT against FOXO4,-0.0576
3,GGCUCAUAAUGGAGCAGGUTT against TIMM13,-0.422
4,AGAACUUGAUGCUCCGAGATT against ITGA7,0.13
5,GAAAACCGCAGAUAAAGUATT against NFRKB,0.787
6,GACUGGUUAUUACGUCUUATT against SYNJ1,0
7,CCUCAAGGAUUGGGACUAUTT against SLC22A17,-0.149
8,GGGACUAGCUCUUCGCAUATT against PTGER3,-0.321
9,GCAUUGUCGUUGCAAUCGATT against CLCA1,0.015
10,AGGAGGUUACGGCACAAAATT against STK11,0.348
11,GAUUACAACCUGUAUCGAATT against THOC1,-3.04 (active)
12,CCAAGAGUGAUGCAGAGGATT against CABP4,0.146
13,AACGCACUCUUCUACGUCATT against NTSR1,-1.1 (active)
14,UGAGGACACUUCUUGGAGATT against FOXE3,-0.451
15,GCACGUCACUGUGGUUGUATT against THNSL2,0
16,CGCUAUACCUACCAGCAAATT against DNAJB12,0
17,GUAACACCGUUGAAGCUAATT against E2F8,0.209
18,GGCCCAUAUUCAUCUGCUATT against STYX,0.694
19,GCCUCAAGGUUCACCUGAATT against PRDM1,-0.16
20,GGAUCUCAUGAGGCGAAUATT against EIF5,0.362
21,CCUCGACCUGGUCACUUUATT against TRMU,0.0312
22,CUGCUACCUCUGACCCAAATT against DTD1,-1.58 (active)

row,Sequence,median seed-adjusted z-score
1,GCGUUGGUCGGGAUGAUUATT against P2RY10,-0.432
2,CCACGUGAUAAAUCAAGAATT against PRPF4B,-2.29 (active)
3,AGCAAAGUGUUCUACCUGATT against YWHAG,1.98 (active)
4,AGUGUCUACUGUGAGAAUATT against TRAF4,-1.16 (active)
5,GGCAAAAAGCUGACUGAGATT against GPD1,0.558
6,GGGUCAUGCAGCAUCAAUATT against ITGAM,-1.56 (active)
7,AGUUUCAUUUCAAUAAGUATT against HOXD1,0.144
8,CGACUGGAUUAAGCAGUAUTT against ATP6V1C1,0.0821
9,GGAAAAUCAUCUUAUCAGATT against TEAD1,1.31 (active)
10,AGACUGUAUUGCAGGGUGATT against MAFK,1.73 (active)
11,CCAAGGUUUUGGAUAGCAATT against RHBDL2,0.0701
12,GCAUCAUCGGUACCCAGUUTT against MPO,-0.223
13,GACUAGCUGCUGAUAAGAATT against CKAP5,-1.87 (active)
14,GCUGAUGCAUUGCUCAUUATT against CCT6A,-0.286
15,GGUGUUUGAUAUACAGAGGTT against RABL2A,0.794
16,GACCUGGGCUUAGACAGUUTT against NDUFAB1,-0.282
17,AAAGAAUGCGUGCUUUUAATT against RABGGTA,-0.0601
18,CAGAGGUACUCCACGCAGATT against BHLHA15,-0.199
19,AGGCCUUUCUGGGACCUUATT against ZP4,0.0498
20,UUUUGUUCAUAUAACGUCATT against IFNA1,-0.625
21,CCAGGUCUCGAAAACCAAATT against EN2,0.319
22,GCUUCUCACGAGAUUGAAATT against SCARA3,-0.05

row,Sequence,median seed-adjusted z-score
1,GCAUCCCUACGGUUGUUGATT against EIF2B4,0
2,GCACGACUUUGUACUCAGATT against HES5,-0.00853
3,AGAGCAUCCUAAACGACCATT against SMUG1,-1.38 (active)
4,CGGGUAAACUAUGAGCUGATT against ADCY2,0.173
5,GAGUUAAGUGAUAAGUAUATT against ZNF639,0.182
6,GUAGGACCCUAAUAUCGAUTT against TEP1,-0.495
7,GCAGCUAUUUGUCUCCGAATT against USP43,0
8,GUAAGGCAAAGACUCCCUATT against ZNF673,0.419
9,CCGUGGUUACAGAAACGUATT against ABHD3,-0.126
10,CUGUUUACAUGACCUAUUUTT against MAFG,0
11,GGAUGGAGACUACGAGUUUTT against STK4,0.652
12,GCAACAAGACGGAAUUGGATT against SFRS3,2.74 (active)
13,CAGUCAAUGUUGUUCAGUUTT against GARS,0.138
14,GACCUUCACCGUUACGUUATT against HDLBP,-1.18 (active)
15,CGGUUGAAGUGUAGGGAGATT against TCEA1,0
16,CAUCGAAUCCUUACCCGAATT against AASDHPPT,0.64
17,GGAAAAAUCUAAGAAGCAATT against ZC3H11A,-0.137
18,CCCUACAUAGGAAACCUGUTT against PKD1L2,-1.17 (active)
19,GCAAUUACAUGAGCGAGCATT against PLK1,-2.57 (active)
20,GGUGUUGUUUCAUCGUUUUTT against CCNL1,-1.26 (active)
21,CCUCAUAUGUGGGACAGAATT against USP3,-0.176
22,GUGAAGAUGUGGUCCUGAATT against PTK2B,1.71 (active)

row,Sequence,median seed-adjusted z-score
1,GCAAAAUGAUCAUUAAUGATT against EIF3C,0.56
2,AUCCUUAUUUGACACGAAATT against HOXC8,-0.0285
3,GGACCUUGGAUUAUCUGAATT against YME1L1,0.131
4,CAAGGAGAGGCAUAACGUATT against DNASE1L3,0.0678
5,AGGUGUUCAUCGGCGUAAATT against GRHL3,-0.0434
6,CCAUCUUGGUAAUGCCCAUTT against HTR1D,-0.155
7,CAGUUGCAUUGGUUCCCAUTT against EZH1,0.268
8,GCCUUUCAGUCAUCGCGCATT against PLXND1,-0.064
9,CCAUCUUAAACUCGCUCUATT against GPR114,0.805
10,CUGGAACAGUGUACCCAAATT against CD2AP,0.113
11,GUCUUGACCUUGAACGCAATT against VIM,0.431
12,CGUGGGAUGCUCAAAGAUATT against EZR,0.0344
13,GGUGCUACGUUAGACCAGUTT against SNRPA1,-2.71 (active)
14,GAGCUAGCGAAUAACCUUATT against DDX42,-2.13 (active)
15,GAAGCUACAGAAUCUGGAATT against ARFGAP2,0.0672
16,CUGUUUAAGCGAUGACAAATT against CFL2,-0.148
17,GAGACCUAAUGUUUCAUAUTT against PRKCI,0.386
18,GCCUAUGACCUUCUACUUUTT against SLC31A1,0
19,GUGUGGUACAGAACAUUUATT against GUCA1C,-0.617
20,UUACUUUCCUAGUAAGCAATT against GNA12,0.598

# Source: PubChem BioAssay AID1347426 (Functional Genomics Laboratory (NCATS/FGL), 2020)
